Inhibition data for 55 compounds are collected here from PubChem BioAssay AID588726 (The Scripps Research Institute Molecular Screening Center, 2011).

The structures appear in SMILES notation. Screen size: about 360,000 compounds; about 8,200 (2.3%) were called active. What follows is part of a selection rich in actives, with near analogues and random picks from the rest. Unmarked numbers belong to inactive results. Cut-off read from the data, not from the text of the source: active = inhibition above about 27%; inactive = the rest.

Sequence of Fructose-bisphosphate aldolase (Mycobacterium tuberculosis (strain ATCC 25618 / H37Rv)) (P9WQA3 whole entry, looked up): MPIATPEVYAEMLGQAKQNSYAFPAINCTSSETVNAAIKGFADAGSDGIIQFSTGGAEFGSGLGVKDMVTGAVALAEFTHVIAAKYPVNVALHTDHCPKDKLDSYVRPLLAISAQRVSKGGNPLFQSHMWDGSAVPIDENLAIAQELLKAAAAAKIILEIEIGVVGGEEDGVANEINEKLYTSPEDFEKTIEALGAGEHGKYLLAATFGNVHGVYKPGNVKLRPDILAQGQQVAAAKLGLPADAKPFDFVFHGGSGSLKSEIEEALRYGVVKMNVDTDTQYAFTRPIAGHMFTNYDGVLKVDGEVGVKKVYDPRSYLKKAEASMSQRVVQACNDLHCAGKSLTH

The assay concerns the target Fructose-bisphosphate aldolase (Mycobacterium tuberculosis (strain ATCC 25618 / H37Rv)) (UniProt P9WQA3). The assay can be described thus: Mtb FBA enzyme inhibitors, primary screen, biochemical, fluorescence, strain H37Rv (AID 588726).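 Note: 0% = vehicle and 100% = reference inhibitor.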 The settings on record: purified M. tuberculosis FBA, fluorescence read-out, at 1 µM, stronger effect = higher value.
Usually inhibition stands for the change of the read-out against control, counted positive when it falls. With `CCS(=O)(=O)Nc1ccc(C2=NN(C(C)=O)C(c3cccs3)C2)cc1` (stereo not given), the inhibition is 591% [above what the read-out allows, likely interference] (active). Then `COc1ccc(C2C(C#N)=C(N)N(c3ncn[nH]3)C3=C2C(=O)CCC3)cc1` (stereo not given), with 3.59%; and `COC(=O)CCNC(=O)c1ccc2[nH]c(C)c(C)c2c1`, with 4.35%. Then `COc1ccc(S(=O)(=O)Nc2cccc3c2O[C@H](CN(C)S(=O)(=O)c2ccc(OC)cc2)[C@@H](C)CN([C@H](C)CO)C3=O)cc1`, with 0.3%; and `N#Cc1c(-c2ccccc2)c(-c2ccccc2)n[nH]c1=O`, with -6.25%; and `Cc1cc(C)c2c(NC(=O)C3CC3)nn(C)c2n1`, with 46.1% (active). Then `COc1ccccc1C(=O)Nc1cccc(C(=O)N2CCOCC2)c1`, with 3.07%. For the compound `c1ccc(Cc2c(-c3ccco3)nc3c4ccccc4ccn23)cc1`, the inhibition was 33.2% (active). With `CN(C)S(=O)(=O)c1ccc(N/C=C(\[N+](=O)[O-])S(=O)(=O)c2ccccc2)cc1`, the inhibition was 57.2% (active). As for `C[C@@H]1CN([C@@H](C)CO)C(=O)CCCn2cc(nn2)CO[C@H]1CN(C)S(=O)(=O)c1ccc(-n2cccn2)cc1`, the figure is -4.05%. As for `CC1CCN(C(=O)Cn2nnnc2CN2CCOCC2)CC1`, the figure is -0.01%.

As for `CC1=C(C(=O)N2CCOCC2)CC(CC(=O)NCc2cccs2)C(=O)N1CCCN1CCCC1=O` (stereo not given), the inhibition is 2.87%. As for `COc1ccccc1NC(=O)CCC(=O)OC(C)C(=O)c1ccccc1` (stereo not given), the figure is 2.76%; as for `O=C(NC1CCN(Cc2ccccc2)CC1)c1cc(Br)c(Br)[nH]1`, 40% (active); as for `CCOC(=O)N1CCC(NC(=O)CCc2cn(C)c3ccccc23)CC1`, 8.05%.

Turning to `Cc1cccc(-c2nc3ccc(C(=O)NCCN4CCN(C)CC4)cc3nc2-c2cccc(C)c2)c1`, the inhibition was 25.3%. For `CCc1nn(CC(=O)N2CCN(CC)CC2)c(=O)c2cccn12`, the inhibition is 2.42%. As for `Cc1ccc(N(CC(=O)NC2CCCCC2)C(=O)CCCC(=O)Nc2ccccn2)c(C)c1`, the figure is 3.51%. As for `COc1ccc(CCNC(=O)Cn2c(=O)n(CC3CCCO3)c(=O)c3ccccc32)cc1OC` (stereo not given), the figure is 4.02%; as for `Cc1ccc(NC(=O)CN(C)C(=O)COC(=O)c2nccnc2N)cc1`, 88.8% (active); as for `COc1cccc(NC(=O)CN(C)C(=O)Cc2ccc(Cl)cc2Cl)c1`, -2.96%.

As for `Cc1ccc(C)c(S(=O)(=O)N2CC(=O)Nc3ccccc32)c1`, the inhibition is 31.2% (active).

On to `CSc1ncccc1C(=O)OCc1ccc(Br)cc1`, for which the inhibition is 2.13%.

On to `O=C1/C(=C/c2coc3ccc(O)cc3c2=O)SC(=S)N1c1ccccc1`, for which the inhibition was -0.97%. Then `Cc1cc(Br)ccc1SCC(=O)OCC(=O)NCc1ccc2c(c1)OCO2`, with -1.37%; and `Cc1ccc(F)c(S(=O)(=O)NC(=O)C2(C)CCN2C(=O)c2ccco2)c1` (stereo not given), with -2.4%. Regarding `CSc1ccc(CN2C(=O)NC3(CCCCCC3)C2=O)cc1`, the inhibition is 6.55%. Then `O=C(NCC1CCCO1)c1cc2c([nH]c3ccccc32)c(-c2ccc(F)cc2)n1` (stereo not given), with 14%; and `Cc1ccc(S(=O)(=O)N(C)CC(=O)OCC(=O)N2CC(=O)Nc3ccccc32)cc1`, with 0.54%; and `COC(=O)C1C(=O)CC(C)(O)C(C(=O)OC)C1c1ccc2c(c1)OCO2` (stereo not given), with 0.24%. Then `O=c1[nH]nc(SCCS(=O)(=O)c2ccc(F)cc2)n1-c1ccccc1C(F)(F)F`, with 1.24%. Then `Nc1scc(-c2ccncc2)c1Cl`, with -1.39%. As for `O=C(Nc1ccccc1C(=O)O)c1ccc(N2C(=O)C3CC=CCC3C2=O)cc1` (stereo not given), the inhibition was -1.48%. As for `COc1ccc(-c2cc(C)nc3nc(N)nn23)cc1`, the figure is 124% (active).

For `CCOC(=O)CSc1nnc(NC(=O)C2CC(=O)N(c3ccc(F)cc3)C2)s1` (stereo not given), the inhibition was -1.95%. Then `Cc1cc(N2C(=O)c3ccc(C(=O)NCc4ccccc4)cc3C2=O)no1`, with 0.51%; and `CN(CCOc1ccccc1)C(=O)c1cc(COc2c(F)cccc2F)on1`, with -3.64%.

On to `O=C1CCCN1CCCNC(=S)Nc1ccc(F)c(Cl)c1`, for which the inhibition was -1.02%. With `CCc1nccn1CCC(=O)N1CCCC(N2CCN(c3ccccc3F)CC2)C1` (stereo not given), the inhibition is -1.12%. As for `C=CCn1c(COc2ccc(F)cc2)nnc1SCC(=O)Nc1cccc(S(N)(=O)=O)c1`, the figure is 0.32%; as for `CC(=O)Nc1cc2ccc(OC(C)=O)cc2oc1=O`, 179% (active).

Turning to `CCc1nc2ccc(C(=O)N3CCN(c4cccc(Cl)c4)CC3)cc2nc1CC`, the inhibition was -5.44%. Then `Cc1c(Cc2ccccc2)c(=O)oc2cc(OCC(N)=O)ccc12`, with 65.5% (active); and `CCOC(=O)c1c(C)[nH]c(C(=O)COc2ccc3c(c2)OCO3)c1C`, with 6.18%. Then `COc1ccc(NC(=O)c2cc3nc(-c4ccccc4)cc(C)n3n2)cc1OC`, with 1.45%; and `O=C(NCc1cccnc1)c1cc(S(=O)(=O)N2CCOCC2)c(Cl)cc1Cl`, with -0.2%; and `COc1ccc(NC(=O)CN(C)C(=O)c2cc(C)oc2C)cc1`, with 0.68%. As for `CC(C)C(NS(=O)(=O)c1cccs1)C(=O)Nc1nc(C(C)(C)C)cs1` (stereo not given), the figure is 2.98%; as for `O=C(NN1C(=O)C2C3C=CC(C3)C2C1=O)c1ccco1` (stereo not given), 8.04%; as for `Cc1ccccc1C(=O)NCCN=C1NS(=O)(=O)c2ccccc21`, 0.52%.

As for `O=C(Cc1cccs1)N(CC1CCCO1)C1(C(=O)NC2CCCCC2)CCCCC1` (stereo not given), the inhibition was -1.48%. As for `O=S(=O)(c1cccc(-c2nnc(SC(F)F)n2-c2ccccc2)c1)N1CCCCC1`, the figure is 5.7%. For the compound `CCN(CC(=O)Nc1c(F)cccc1F)C(=O)c1ccc(-c2ccc(C(C)=O)cc2)o1`, the inhibition is 142% (active).

On to `CC1CC(NC(=O)/C(C#N)=C/c2ccc[nH]2)CC(C)(C)C1` (stereo not given), for which the inhibition was -0.18%. As to `COc1ccc(N2CCN(C(=O)COc3ccc4c(C)cc(=O)oc4c3)CC2)cc1`, the inhibition is 14.8%.
